Assay results taken from the supplement of paper PMC10849652.
Targets with a hit are over-represented here; the source holds about 7,900 in all. About 0.6% of all pairs of compound and target were hits. Values without a mark were called inactive.

Tests used:
Assay in all cases: log2 fold change, soluble protein after heating vs DMSO (PISA); higher = thermal stabilisation; K562 cells, 10 uM, 30 min; active = over 0.2 and 3.5 SD of the protein, either way, in both replicates (recomputed)
[1] = compound: Cc1ccc(NC(=O)c2ccc(CN3CC[C@H](N(C)C)C3)c(C(F)(F)F)c2)cc1Nc1nccc(-c2cncnc2)n1 [bafetinib]
Method in brief: (§1)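 K562 cells (2×10^6 cells/mL) were treated with 10 μM compound for 30 min, and aliquots were heated for 3 min over 48°C-58°C. Pooled aliquots were extracted in PBS with 0.5% NP-40 at 4°C, and the supernatant after 21,000xg for 90 min was measured by TMTpro 16plex LC-MS/MS with channel sums equalised. Reported thermal stability, relative to control samples and from duplicates, is a log2 fold change.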

[2] = compound: Cc1cccc(CC(=O)N2CCc3c2ccc(-c2cn(C)c4ncnc(N)c24)c3F)n1
Method in brief: as §1

[3] = compound: Cc1cn(-c2cc(NC(=O)c3ccc(C)c(Nc4nccc(-c5cccnc5)n4)c3)cc(C(F)(F)F)c2)cn1 [nilotinib]
Method in brief: as §1

[4] = compound: Cc1nc(Nc2n[nH]c3c2CN(C(=O)N[C@H](CN(C)C)c2ccccc2)C3(C)C)c2sccc2n1
Method in brief: as §1

[5] = compound: Cc1nc(Nc2ncc(C(=O)Nc3c(C)cccc3Cl)s2)cc(N2CCN(CCO)CC2)n1 [dasatinib]
Method in brief: as §1

[6] = compound: Cc1ncc(-c2ccnc(Nc3ccc(S(C)(=O)=O)cc3)n2)n1C(C)C
Method in brief: as §1

[7] = compound: Cn1cc(-c2ccc3c(c2)CCN3C(=O)Cc2cccc(C(F)(F)F)c2)c2c(N)ncnc21
Method in brief: as §1

[8] = compound: Cn1cc(-c2ccc3nnc(C(F)(F)c4ccc5ncccc5c4)n3n2)cn1
Method in brief: as §1

[9] = compound: Cn1cncc1[C@@](N)(c1ccc(Cl)cc1)c1ccc2c(c1)c(-c1cccc(Cl)c1)cc(=O)n2C [tipifarnib]
Method in brief: as §1

[10] = compound: FC(F)(F)c1ccc(/C=C/c2nc(COc3ccc(CCCCn4ccnn4)cc3)co2)cc1 [mubritinib]
Method in brief: as §1

[11] = compound: NC(=O)Nc1cc(-c2cccc(F)c2)sc1C(=O)N[C@H]1CCCNC1
Method in brief: as §1

[12] = compound: NC(=O)c1cnc(N[C@@H]2CCCC[C@@H]2N)nc1Nc1cccc(-n2nccn2)c1
Method in brief: as §1

[13] = compound: NC1(c2ccc(-c3nc4ccn5c(=O)[nH]nc5c4cc3-c3ccccc3)cc2)CCC1
Method in brief: as §1

[14] = compound: NCC(=O)Nc1ccc(-n2nc(C(F)(F)F)cc2-c2ccc3c(ccc4ccccc43)c2)cc1
Method in brief: as §1

[15] = compound: Nc1ccccc1NC(=O)c1ccc(CNC(=O)OCc2cccnc2)cc1 [entinostat]
Method in brief: as §1

[16] = compound: O=C(CCCCCCC(=O)Nc1ccccc1)NO [vorinostat]
Method in brief: as §1

[17] = compound: O=C(CCCCCCNC(=O)c1cnc(N(c2ccccc2)c2ccccc2Cl)nc1)NO [citarinostat]
Method in brief: as §1

[18] = compound: O=C(O)c1ccc2c(c1)nc(Nc1cccc(Cl)c1)c1ccncc12 [silmitasertib]
Method in brief: as §1

[19] = compound: O=C1NC(=O)C(c2cnc3ccccn23)=C1c1cn2c3c(cc(F)cc13)CN(C(=O)N1CCCCC1)CC2
Method in brief: as §1

[20] = compound: c1cc(OCCN2CCCCC2)cc(-c2n[nH]c3ccc(-c4nnc[nH]4)cc23)c1
Method in brief: as §1

Sequence of UniProt Q8WV92 (Q8WV92 whole entry, looked up): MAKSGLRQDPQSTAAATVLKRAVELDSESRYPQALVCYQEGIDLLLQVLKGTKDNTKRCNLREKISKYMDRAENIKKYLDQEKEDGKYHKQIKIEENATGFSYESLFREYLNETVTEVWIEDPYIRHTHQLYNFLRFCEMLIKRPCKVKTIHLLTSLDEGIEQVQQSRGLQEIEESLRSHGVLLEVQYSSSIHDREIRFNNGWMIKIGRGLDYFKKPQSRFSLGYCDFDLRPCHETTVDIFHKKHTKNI
Sequence of UniProt Q9H081 (Q9H081 whole entry, looked up): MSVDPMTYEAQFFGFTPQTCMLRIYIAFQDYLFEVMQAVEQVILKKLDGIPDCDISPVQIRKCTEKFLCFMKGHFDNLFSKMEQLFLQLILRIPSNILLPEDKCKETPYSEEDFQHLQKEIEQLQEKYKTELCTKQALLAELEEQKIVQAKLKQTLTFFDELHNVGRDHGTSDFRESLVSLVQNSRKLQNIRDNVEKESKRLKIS
Sequence of UniProt Q9HAN9 (Q9HAN9 whole entry, looked up): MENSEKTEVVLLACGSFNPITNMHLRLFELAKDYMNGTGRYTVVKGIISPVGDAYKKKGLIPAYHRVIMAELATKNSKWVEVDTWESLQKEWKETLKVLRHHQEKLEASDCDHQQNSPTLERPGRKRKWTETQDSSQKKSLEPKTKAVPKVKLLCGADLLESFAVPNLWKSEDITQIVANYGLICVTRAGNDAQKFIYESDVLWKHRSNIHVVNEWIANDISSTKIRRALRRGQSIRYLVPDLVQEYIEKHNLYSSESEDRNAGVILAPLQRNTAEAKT
Sequence of UniProt Q16795 (Q16795 whole entry, looked up): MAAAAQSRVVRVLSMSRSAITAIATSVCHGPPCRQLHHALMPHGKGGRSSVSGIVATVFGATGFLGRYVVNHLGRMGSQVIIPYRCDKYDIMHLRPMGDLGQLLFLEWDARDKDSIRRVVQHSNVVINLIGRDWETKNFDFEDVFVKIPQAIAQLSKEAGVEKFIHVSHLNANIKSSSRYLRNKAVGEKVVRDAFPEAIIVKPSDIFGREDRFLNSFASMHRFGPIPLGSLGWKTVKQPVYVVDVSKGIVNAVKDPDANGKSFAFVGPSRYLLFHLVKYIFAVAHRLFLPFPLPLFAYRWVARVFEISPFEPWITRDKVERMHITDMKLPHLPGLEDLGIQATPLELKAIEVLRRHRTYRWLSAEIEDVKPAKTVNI
Sequence of UniProt P49321 (P49321 whole entry, looked up): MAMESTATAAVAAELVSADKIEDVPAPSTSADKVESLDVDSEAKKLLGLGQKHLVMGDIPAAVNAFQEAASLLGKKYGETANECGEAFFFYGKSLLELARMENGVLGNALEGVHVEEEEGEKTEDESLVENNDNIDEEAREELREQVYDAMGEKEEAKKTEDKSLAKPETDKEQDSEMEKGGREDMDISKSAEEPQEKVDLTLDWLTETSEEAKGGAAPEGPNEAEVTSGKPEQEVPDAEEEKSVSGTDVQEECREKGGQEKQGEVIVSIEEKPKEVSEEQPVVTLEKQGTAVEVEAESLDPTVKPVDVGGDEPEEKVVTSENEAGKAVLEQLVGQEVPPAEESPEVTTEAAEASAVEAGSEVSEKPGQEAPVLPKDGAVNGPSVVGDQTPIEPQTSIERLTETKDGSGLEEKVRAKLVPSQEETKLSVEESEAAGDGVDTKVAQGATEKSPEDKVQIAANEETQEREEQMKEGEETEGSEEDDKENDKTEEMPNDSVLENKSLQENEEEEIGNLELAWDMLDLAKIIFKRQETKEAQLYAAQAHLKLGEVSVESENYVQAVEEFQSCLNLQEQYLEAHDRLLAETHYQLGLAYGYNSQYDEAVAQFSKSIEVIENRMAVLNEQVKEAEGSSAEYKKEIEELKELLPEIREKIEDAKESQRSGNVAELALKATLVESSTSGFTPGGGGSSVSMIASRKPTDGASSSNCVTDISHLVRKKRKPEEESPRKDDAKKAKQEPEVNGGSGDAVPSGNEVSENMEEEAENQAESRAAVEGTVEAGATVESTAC
Sequence of UniProt O43181 (O43181 whole entry, looked up): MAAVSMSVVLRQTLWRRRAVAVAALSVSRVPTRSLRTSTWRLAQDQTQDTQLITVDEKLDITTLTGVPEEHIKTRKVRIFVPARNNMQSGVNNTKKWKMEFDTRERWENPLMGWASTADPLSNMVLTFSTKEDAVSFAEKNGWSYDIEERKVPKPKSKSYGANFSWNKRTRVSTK
Sequence of UniProt Q96IV0 (Q96IV0 whole entry, looked up): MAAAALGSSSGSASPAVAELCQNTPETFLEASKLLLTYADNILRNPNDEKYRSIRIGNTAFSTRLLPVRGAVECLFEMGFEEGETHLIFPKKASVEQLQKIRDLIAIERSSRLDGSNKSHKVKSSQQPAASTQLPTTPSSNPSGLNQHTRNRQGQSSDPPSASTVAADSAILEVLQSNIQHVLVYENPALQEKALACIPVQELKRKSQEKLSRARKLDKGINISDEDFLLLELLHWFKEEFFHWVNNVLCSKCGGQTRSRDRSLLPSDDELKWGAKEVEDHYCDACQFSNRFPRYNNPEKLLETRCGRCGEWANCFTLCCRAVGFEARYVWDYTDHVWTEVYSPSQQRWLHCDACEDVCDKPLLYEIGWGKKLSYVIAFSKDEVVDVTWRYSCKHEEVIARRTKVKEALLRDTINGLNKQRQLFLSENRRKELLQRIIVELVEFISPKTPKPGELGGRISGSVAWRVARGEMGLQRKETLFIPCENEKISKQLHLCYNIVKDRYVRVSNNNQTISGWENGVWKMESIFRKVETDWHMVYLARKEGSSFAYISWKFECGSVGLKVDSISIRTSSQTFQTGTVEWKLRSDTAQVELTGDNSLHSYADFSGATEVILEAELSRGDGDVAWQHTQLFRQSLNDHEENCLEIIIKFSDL
Sequence of UniProt P46087 (P46087 whole entry, looked up): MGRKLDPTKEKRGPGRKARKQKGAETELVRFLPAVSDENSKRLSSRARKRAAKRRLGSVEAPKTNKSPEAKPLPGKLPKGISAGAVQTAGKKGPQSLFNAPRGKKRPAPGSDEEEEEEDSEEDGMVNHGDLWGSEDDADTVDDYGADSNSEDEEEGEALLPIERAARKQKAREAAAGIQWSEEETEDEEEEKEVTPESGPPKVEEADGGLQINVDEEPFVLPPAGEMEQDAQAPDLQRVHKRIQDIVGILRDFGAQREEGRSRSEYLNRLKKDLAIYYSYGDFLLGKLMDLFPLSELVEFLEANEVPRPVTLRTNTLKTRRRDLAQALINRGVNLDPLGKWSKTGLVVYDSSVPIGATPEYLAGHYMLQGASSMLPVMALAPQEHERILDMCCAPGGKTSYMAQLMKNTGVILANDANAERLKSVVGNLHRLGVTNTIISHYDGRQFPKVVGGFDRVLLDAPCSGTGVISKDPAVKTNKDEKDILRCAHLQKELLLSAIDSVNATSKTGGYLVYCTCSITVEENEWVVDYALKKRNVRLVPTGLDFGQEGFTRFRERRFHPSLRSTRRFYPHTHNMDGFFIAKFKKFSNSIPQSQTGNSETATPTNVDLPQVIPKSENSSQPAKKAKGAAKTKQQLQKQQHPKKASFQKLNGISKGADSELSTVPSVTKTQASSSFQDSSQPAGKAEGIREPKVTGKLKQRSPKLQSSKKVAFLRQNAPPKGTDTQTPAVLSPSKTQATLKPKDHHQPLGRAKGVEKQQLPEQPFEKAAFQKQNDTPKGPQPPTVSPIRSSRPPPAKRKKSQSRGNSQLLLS

Row | Target | log2 fold change [1] | log2 fold change [2] | log2 fold change [3] | log2 fold change [4] | log2 fold change [5] | log2 fold change [6] | log2 fold change [7] | log2 fold change [8] | log2 fold change [9] | log2 fold change [10] | log2 fold change [11] | log2 fold change [12] | log2 fold change [13] | log2 fold change [14] | log2 fold change [15] | log2 fold change [16] | log2 fold change [17] | log2 fold change [18] | log2 fold change [19] | log2 fold change [20]
1 | NGLY1 (UniProt Q96IV0) | 0.039 | 0.055 | -0.068 | -0.038 | -0.064 | 0.021 | -0.009 | -0.034 | -0.067 | -0.062 | -0.073 | 0.059 | -0.151 | -0.109 | 0.025 | 0.008 | 0.079 | 0.079 | 0.059 | -0.059
2 | NOP2 isoform 4 (UniProt P46087) | 0.274 | -0.065 | 0.111 | 0.066 | 0.344 | 0.096 | -0.568 | -0.319 | 0.214 | -0.304 | 0.205 | 0.241 | 0.408 | 0.3 | -0.163 | 0.014 | -0.04 | 0.288 | 0.344 | -0.095
3 | NDUFA9 (UniProt Q16795) | -0.019 | 0.033 | -0.056 | 0.005 | -0.127 | 0.012 | 0.002 | -0.007 | -0.033 | 0.223 (active) | -0.025 | -0.089 | -0.112 | -0.091 | 0.039 | 0.065 | 0.037 | -0.016 | -0.104 | 0.017
4 | MITD1 (UniProt Q8WV92) | -0.217 | -0.006 | -0.065 | -0.035 | 0.006 | -0.101 | 0.01 | 0.009 | 0.098 | -0.108 | 0.016 | -0.018 | -0.387 | -0.059 | -0.08 | 0.057 | -0.135 | 0.14 | -0.176 | 0.228
5 | MIS12 (UniProt Q9H081) | -0.05 | 0.017 | -0.062 | -0.048 | -0.114 | 0.037 | -0.028 | 0.005 | 0.016 | 0.071 | 0.016 | -0.084 | -0.079 | -0.101 | 0.027 | 0.123 | 0.014 | 0.016 | 0.02 | -0.081
6 | NUP98 (UniProt P52948) | -0.008 | 0.018 | -0.034 | -0.062 | -0.077 | -0.044 | -0.026 | -0.075 | 0.005 | 0 | 0.018 | -0.086 | -0.025 | -0.076 | 0 | 0.052 | 0.028 | 0.072 | 0.001 | -0.073
7 | MRPS10 (UniProt P82664) | 0.057 | 0.119 | -0.097 | 0.006 | -0.005 | -0.046 | 0.002 | -0.096 | -0.104 | 0.1 | -0.014 | 0.004 | -0.052 | 0.011 | -0.033 | 0.057 | 0.07 | -0.048 | 0 | -0.08
8 | MRPS33 (UniProt Q9Y291) | 0.123 | 0.125 | -0.129 | 0.064 | 0.031 | -0.04 | -0.033 | 0.028 | -0.003 | 0.106 | 0.019 | 0.02 | -0.032 | 0.046 | 0 | 0.035 | 0.039 | -0.066 | 0.016 | -0.052
9 | NDUFS4 (UniProt O43181) | -0.083 | 0.017 | 0.039 | 0.015 | 0.087 | -0.047 | 0.025 | -0.049 | 0.202 | 0.058 | -0.015 | 0.026 | 0.005 | 0.053 | -0.095 | -0.058 | -0.069 | 0.03 | 0.007 | -0.039
10 | MRPS9 (UniProt P82933) | 0.106 | 0.067 | -0.094 | 0.008 | -0.023 | -0.024 | -0.073 | 0.057 | -0.025 | 0.085 | -0.03 | -0.011 | -0.117 | 0.018 | 0.008 | 0.167 | 0.035 | -0.083 | -0.019 | -0.081
11 | NASP (UniProt P49321) | -0.036 | 0.011 | -0.013 | -0.032 | -0.027 | 0 | -0.02 | 0.009 | -0.026 | 0.026 | -0.009 | -0.081 | -0.06 | -0.054 | 0.035 | 0.028 | 0.035 | 0.063 | -0.034 | -0.02
12 | NMNAT1 (UniProt Q9HAN9) | 0.052 | -0.034 | -0.073 | 0.023 | 0.159 | -0.047 | -0.143 | -0.21 | 0.118 | -0.047 | 0.171 | 0.145 | 0.197 | 0.081 | 0.002 | -0.077 | -0.033 | 0.201 | 0.259 | -0.174
13 | NUDT1 (UniProt P36639) | 0.129 | 0.052 | -0.087 | 0.271 | -0.127 | 0.301 | 0.194 | 0.06 | -0.069 | 0.137 | 0.159 | 0.145 | 1.01 (active) | -0.129 | -0.026 | 0.033 | -0.073 | -0.091 | 0.791 | 0.572
